In PubChem BioAssay (NCI):
This is part of a sample that, as a whole, favours compounds with a hit. Of some 79,000 tested, about 15% had one in any assay. Values without a mark were called inactive. Activity calls are given as the source filed them. Cut-off read from the data, not from the text of the source: active = growth inhibition above about 70%; inactive = the rest.

Experiment: NCI Yeast Anticancer Drug Screen. Data for the bub3 strain (AID 167)
Conditions: S. cerevisiae bub3 mutant strain, stronger effect = higher value
Protocol: Growth inhibition of yeast strains with defined genetic alterations is measured as a screen for potential anti-cancer activity. Selected strains with alterations in DNA damage repair or cell cycle control were exposed to compounds and growth inhibition was measured relative to vehicle treated controls. The strain used in this assay is bub3

[1] = at 5.0 µM (retest, dose inferred, filed as 0.5)
[2] = at 50.0 µM (retest, dose inferred, filed as 5.0)

Q: With `CCCCC(CC)C(=O)Oc1ccc(C(=O)c2ccccc2)c(O)c1` (stereo not given) as the molecule, how does the growth inhibition (at 1.2 µM) read?
A: Its growth inhibition is 21%.

Q: And the growth inhibition (at 3.7 µM)?
A: The growth inhibition was 27%.

Q: And the growth inhibition [1]?
A: Its growth inhibition is -1%.

Q: What about the growth inhibition (at 11.0 µM) of the same molecule?
A: The growth inhibition was 32%.

Q: And the growth inhibition (at 33.0 µM)?
A: The growth inhibition was 69%.

Q: What about the growth inhibition [2] of the same molecule?
A: The growth inhibition was 89% (active).

Q: And the growth inhibition (at 50.0 µM)?
A: The growth inhibition was 73% (active).

Q: And the growth inhibition (at 100.0 µM)?
A: The growth inhibition was 98% (active).

Q: With `C=Cc1cnc([N+](=O)[O-])n1C` as the molecule, how does the growth inhibition (at 1.2 µM) read?
A: The growth inhibition was -5%.

Q: And the growth inhibition (at 3.7 µM)?
A: Its growth inhibition is -2%.

Q: What about the growth inhibition [1] of the same molecule?
A: Its growth inhibition is 8%.

Q: What about the growth inhibition (at 11.0 µM) of the same molecule?
A: Its growth inhibition is -2%.

Q: And the growth inhibition (at 33.0 µM)?
A: The growth inhibition was 20%.

Q: What about the growth inhibition [2] of the same molecule?
A: The growth inhibition was 69%.

Q: And the growth inhibition (at 50.0 µM)?
A: The growth inhibition was 82.1% (active).

Q: And the growth inhibition (at 100.0 µM)?
A: Its growth inhibition is 82% (active).

Q: With `O=[N+]([O-])/C(C(Cl)=C(Cl)Cl)=C1/OCCS1` as the molecule, how does the growth inhibition (at 1.2 µM) read?
A: Its growth inhibition is 6%.

Q: And the growth inhibition (at 3.7 µM)?
A: The growth inhibition was 27%.

Q: And the growth inhibition [1]?
A: The growth inhibition was -12%.

Q: What about the growth inhibition (at 11.0 µM) of the same molecule?
A: Its growth inhibition is 90% (active).

Q: And the growth inhibition (at 33.0 µM)?
A: The growth inhibition was 99% (active).

Q: And the growth inhibition [2]?
A: The growth inhibition was 100% (active).

Q: What about the growth inhibition (at 50.0 µM) of the same molecule?
A: Its growth inhibition is 92.5% (active).

Q: What about the growth inhibition (at 100.0 µM) of the same molecule?
A: Its growth inhibition is 98% (active).

Q: For `CCC(c1ccc(O)cc1)C(CC)c1ccc(OCCN)cc1` (stereo not given), which growth inhibition (at 1.2 µM) is on record?
A: The growth inhibition was -2%.

Q: And the growth inhibition (at 3.7 µM)?
A: The growth inhibition was -3%.

Q: What about the growth inhibition [1] of the same molecule?
A: The growth inhibition was -19%.

Q: What about the growth inhibition (at 11.0 µM) of the same molecule?
A: The growth inhibition was -7%.

Q: What about the growth inhibition (at 33.0 µM) of the same molecule?
A: The growth inhibition was -1%.

Q: What about the growth inhibition [2] of the same molecule?
A: The growth inhibition was 62%.

Q: What about the growth inhibition (at 50.0 µM) of the same molecule?
A: Its growth inhibition is 45.1%.

Q: And the growth inhibition (at 100.0 µM)?
A: The growth inhibition was 72% (active).

Q: Which growth inhibition (at 1.2 µM) does the source give for `Clc1c(Cl)c(Cl)c2c(nnn2C2CCCO2)c1Cl` (stereo not given) here?
A: The growth inhibition was -7%.

Q: What about the growth inhibition (at 3.7 µM) of the same molecule?
A: Its growth inhibition is -8%.

Q: And the growth inhibition [1]?
A: The growth inhibition was 18%.

Q: What about the growth inhibition (at 11.0 µM) of the same molecule?
A: Its growth inhibition is -22%.

Q: What about the growth inhibition (at 33.0 µM) of the same molecule?
A: Its growth inhibition is 11%.

Q: What about the growth inhibition [2] of the same molecule?
A: Its growth inhibition is 60%.

Q: What about the growth inhibition (at 50.0 µM) of the same molecule?
A: Its growth inhibition is 83.2% (active).

Q: And the growth inhibition (at 100.0 µM)?
A: Its growth inhibition is 50%.
